Source: PubChem
A selection: hits, their analogues and other compounds. The true share with any hit is near 3.5%.
FBW7 act: human FBW7 E3 ligase activation, primary screen. Q969H0. normalized activity (activation), % at 26.1 µM. 650,000 tested, 0.13% active. AlphaScreen FBW7–phospho-cyclin E peptide binding, activator screen; in the data active = normalized activity above about 1.9%;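 note: purified mutant Fbw7 with reduced substrate affinity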
Target sequence (Q969H0 whole entry, looked up): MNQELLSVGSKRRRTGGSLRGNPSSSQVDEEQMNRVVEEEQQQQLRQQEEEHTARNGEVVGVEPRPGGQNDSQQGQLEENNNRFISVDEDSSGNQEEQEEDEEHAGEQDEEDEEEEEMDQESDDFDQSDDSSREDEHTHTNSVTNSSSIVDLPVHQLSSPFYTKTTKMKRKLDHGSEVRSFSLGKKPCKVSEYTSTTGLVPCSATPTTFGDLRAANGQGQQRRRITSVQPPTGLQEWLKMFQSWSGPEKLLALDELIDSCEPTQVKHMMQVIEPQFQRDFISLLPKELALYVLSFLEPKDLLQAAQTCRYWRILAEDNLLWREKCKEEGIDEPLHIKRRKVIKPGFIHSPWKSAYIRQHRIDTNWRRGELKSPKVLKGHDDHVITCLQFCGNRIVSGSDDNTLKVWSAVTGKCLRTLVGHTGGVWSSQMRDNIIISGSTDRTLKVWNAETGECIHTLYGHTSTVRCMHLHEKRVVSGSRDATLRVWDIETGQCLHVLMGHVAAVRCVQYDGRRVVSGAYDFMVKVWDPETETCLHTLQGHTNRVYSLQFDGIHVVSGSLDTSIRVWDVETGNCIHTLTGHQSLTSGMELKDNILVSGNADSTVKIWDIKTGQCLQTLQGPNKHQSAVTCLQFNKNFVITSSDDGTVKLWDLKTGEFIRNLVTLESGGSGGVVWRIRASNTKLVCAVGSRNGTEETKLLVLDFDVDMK
GPR151 activ: activates the human receptor GPR151. 650,000 tested, 1% active. activation, % at 11.2 µM. PathHunter beta-arrestin GPR151 cells, luminescence. AID 1508602; in the data active = activation above about 4.9%;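 note: 0% = median of compound wells and 100% = cells with positive control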
MITF inh: blocks human microphthalmia-associated transcription factor | AlphaScreen MITF homodimerization, bead proximity signal | inhibition, % at 2.6 µM | 650,000 tested, 0.91% active | AID 1259374; in the data active = inhibition above about 50%;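 note: 0% = vehicle wells with protein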
TEAD-YAP inh: TEAD-YAP interaction inhibition. HEK-TIYL cells, TEAD-Gal4/YAP UAS-luciferase luminescence. inhibition, % at 9.12 µM. 640,000 tested, 1.4% active. AID 1259422; in the data active = inhibition above about 32%;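 note: 0% = median of test compound wells and 100% = reference inhibitor wells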
GPR151 confirm: human GPR151 activation, confirmation screen; shares compounds with GPR151 activ; GPR151 PathHunter beta-arrestin cells, luminescence, 90 min; % of EA-reagent control over plate median; activation, % at 11.2 µM; 6,700 tested, under 10 active; AID 1508609;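 active = mean percent activation across replicates above the confirmation screen cutoff of 4.91%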
GPR119 counter: counter-screen for GPR151 activators: effect on human GPR119; shares compounds with GPR151 activ; GPR119 PathHunter beta-arrestin cells, luminescence, 90 min; 0 = compound-well median, 100 = enzyme-acceptor control; activation, % at 11.2 µM; 6,700 tested, 0.3% active;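 active = mean percent activation in the counterscreen above 29.09%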;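 note: counterscreen on off-target GPR119 to flag nonselective hits from the GPR151 activator screen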
An asterisk follows results filed as active.

Screening CC(=O)C1=C(C)NC(SCC=C(C)C)=C(C#N)C1C1C=CC(Cl)C=C1 (centres undefined) returned FBW7 act 0, GPR151 activ 5.4*, MITF inh -7, TEAD-YAP inh -3, GPR151 confirm 1 and GPR119 counter -13.
For CS(=O)(=O)c1cccc(S(=O)(=O)N2CCN(Cc3ccccc3)CC2)c1 the results were FBW7 act 0, GPR151 activ 0, MITF inh -12 and TEAD-YAP inh 6.
For CCOC(=O)c1oc2c(C)c(O)ccc2c(=O)c1-c1nncn1-c1ccccc1 the results were FBW7 act 0, GPR151 activ -1, MITF inh 3 and TEAD-YAP inh 2.
CC(=O)N(C1=C(N2CCCCC2)C(=O)c2ccccc2C1=O)c1ccc(C)cc1 was read as FBW7 act 0, GPR151 activ -1, MITF inh 24 and TEAD-YAP inh -12.
Screening CC(C)Cc1nc(SCC(=O)Nc2ccccc2)c2c(=O)n(C)c(=O)n(C)c2n1 returned FBW7 act 0, GPR151 activ 8.1*, MITF inh -13, TEAD-YAP inh 4, GPR151 confirm 0 and GPR119 counter 11.
CCCCCC(=O)N/N=C/c1cccc(OC)c1 was read as FBW7 act 0, GPR151 activ 5.2*, MITF inh 10, TEAD-YAP inh -9, GPR151 confirm 0 and GPR119 counter -3.
Screening COCCn1c(C)cc(C2=NNC(=Nc3ccc(C)cc3)SC2)c1C returned FBW7 act 0, GPR151 activ 0, MITF inh -5 and TEAD-YAP inh -3.
CCN1CCN(C(=O)c2ccc(OC)c([N+](=O)[O-])c2)CC1 was read as FBW7 act 0, GPR151 activ 7.4*, MITF inh -11, TEAD-YAP inh -5, GPR151 confirm -1 and GPR119 counter -6.
For COc1ccccc1OCCCN1C(=O)C(=O)c2cc(Br)cc(C)c21 the results were FBW7 act 0, GPR151 activ 14*, MITF inh -4, TEAD-YAP inh 13, GPR151 confirm 1 and GPR119 counter 15.
For COc1ccccc1-c1cnc2ccc(NCc3ccc(S(N)(=O)=O)cc3)nn12 the results were FBW7 act 0, GPR151 activ 9.4*, MITF inh -11, TEAD-YAP inh 3, GPR151 confirm 0 and GPR119 counter 9.
For CCN1CCN(S(=O)(=O)c2ccc3c(c2)SCC(=O)N3)CC1 the results were FBW7 act 0, GPR151 activ 1, MITF inh -2 and TEAD-YAP inh 7.
For COC(=O)CNc1ncnc2scc(-c3ccccc3)c12 the results were FBW7 act 0, GPR151 activ -1, MITF inh 10 and TEAD-YAP inh -4.
OCCNc1nc(Nc2ccc(C(F)(F)F)cc2)nc2c1ncn2-c1ccsc1 was read as FBW7 act 0, GPR151 activ 1, MITF inh -18 and TEAD-YAP inh 15.
For NC(=O)/C(=C/c1cccc([N+](=O)[O-])c1)NC(=O)c1ccco1 the results were FBW7 act 0, GPR151 activ 6.8*, MITF inh -6, TEAD-YAP inh -1, GPR151 confirm 1 and GPR119 counter -4.
Screening N[n+]1cnn(CC(=O)c2ccc(Cl)cc2Cl)c1 returned FBW7 act 0, GPR151 activ 1, MITF inh -16 and TEAD-YAP inh 3.
`COc1ccccc1NS(=O)(=O)c1ccc(Cl)c(C(=O)Nc2ccc(Cl)cc2)c1` gave FBW7 act 0, GPR151 activ 9.6*, MITF inh 6, TEAD-YAP inh 9, GPR151 confirm 0 and GPR119 counter -8.
`CCOc1ccccc1/C=C1\C(=O)Nc2ccc(C)cc21` gave FBW7 act 0, GPR151 activ -2, MITF inh 14 and TEAD-YAP inh -2.
CN1CCCc2cc(CN3CCC4(CC3)CC4C(=O)Nc3ccc4c(c3)OCO4)ccc21 (centres undefined) was read as FBW7 act 0, GPR151 activ 4.9*, MITF inh -2, TEAD-YAP inh -1, GPR151 confirm 0 and GPR119 counter -6.
For COC(=O)c1[nH]c2ccccc2c1Cl the results were FBW7 act 0, GPR151 activ 0, MITF inh 6 and TEAD-YAP inh -8.
For O=C(Cn1cnc2ccccc21)NCCCN1CCOCC1 the results were FBW7 act 0, GPR151 activ 5.9*, MITF inh 8, TEAD-YAP inh 4, GPR151 confirm 0 and GPR119 counter -1.
For O=C(O)CCC(=O)c1ccc(Cc2ccccc2)cc1 the results were FBW7 act 0, GPR151 activ 5.3*, MITF inh 4, TEAD-YAP inh 5, GPR151 confirm 1 and GPR119 counter 3.
`CCN(CC)CCCCOc1ccc([N+](=O)[O-])cc1` gave FBW7 act 0, GPR151 activ -1, MITF inh -9 and TEAD-YAP inh 0.
O=C(NC1CCCCC1)c1cnc2scc(-c3ccccc3Cl)n2c1=O was read as FBW7 act 0, GPR151 activ 2, MITF inh 1 and TEAD-YAP inh 4.
Screening Cc1ccccc1C(=O)Nc1ccc(S(=O)(=O)N2CCCCC2)cc1 returned FBW7 act 0, GPR151 activ 0, MITF inh 7 and TEAD-YAP inh 12.
Clc1ccc(C2C3=C(Nc4ncnn42)c2ccccc2CCC3)cc1 (centres undefined) was read as FBW7 act 0, GPR151 activ 6.0*, MITF inh -3, TEAD-YAP inh -6, GPR151 confirm 0 and GPR119 counter 4.
O=C(c1ccc(NS(=O)(=O)c2ccccc2)cc1)N1CCCC1 was read as FBW7 act 0, GPR151 activ 7.2*, MITF inh -13, TEAD-YAP inh -2, GPR151 confirm 1 and GPR119 counter 11.
Screening CC(=O)c1cccc(-c2cnn3c(NCCc4ccccn4)ccnc23)c1 returned FBW7 act 0, GPR151 activ 0, MITF inh 11 and TEAD-YAP inh -37.
Screening COC(=O)c1ccc2c(c1)C(C)(C)C1(C=Cc3cc([N+](=O)[O-])ccc3O1)N2C (centres undefined) returned FBW7 act 0, GPR151 activ 5.3*, MITF inh 10, TEAD-YAP inh 3, GPR151 confirm 1 and GPR119 counter 10.
Screening Nc1ccccc1S(=O)(=O)Nc1ccccc1 returned FBW7 act 0, GPR151 activ 5.0*, MITF inh 1, TEAD-YAP inh 6, GPR151 confirm -1 and GPR119 counter -10.
Screening O=C(NCc1ccccc1)c1cccc(Nc2ccccc2)n1 returned FBW7 act 0, GPR151 activ 2, MITF inh 1 and TEAD-YAP inh -5.
